FMDV inh = High Throughput Screening for Foot and Mouth Disease Virus Antivirals; FMDV antiviral cell-based qHTS; Potency, µM (titrated, usually from 57.9 µM), for inactives: at the top dose activity change, negative = inhibition, hits mostly inhibitors; 1.2% of 410,000 active; calls by dose curve; tested in HEK293T cells; note: read-out not given here; potency is the fitted concentration of half-maximal effect; nearly all actives have a fitted effect of over 45% in size
Vaccinia Venus = qHTS for Stage-Specific Inhibitors of Vaccinia Orthopoxvirus: Venus Reporter Primary qHTS. Potency, µM (top dose mostly 36.5 µM), for the others: at the top dose activity change, negative = inhibition, usual class: inhibitors. 0.46% of 330,000 active. Vaccinia virus Venus reporter expression, fluorescence; calls by dose curve; tested in A549 cells; note: potency is the fitted concentration of half-maximal effect; nearly all actives have a fitted effect of over 30% in size
Lassa entry inh = qHTS for Inhibitors of binding or entry into cells for Lassa Virus; Lassa virus pseudotype entry inhibition, cell reporter; Potency, µM (highest dose often 37.9 µM), inactives show at the top dose activity change, negative = inhibition, hits mostly inhibitors; 1.2% of 300,000 active; AID 540256, 2011; calls by dose curve; tested in HEK293 cells; note: potency is the fitted concentration of half-maximal effect; nearly all actives have a fitted effect of over 50% in size
MARV entry inh = qHTS for inhibitors of binding or entry into cells for Marburg Virus | AID 540276, 2011 | 1.8% of 300,000 active | Potency, µM (series often up to 37.8 µM), for the others: top-dose activity change, negative = inhibition, usual class: inhibitors | Marburg virus pseudotyped entry inhibition, cell reporter; calls by dose curve; tested in HEK293 cells; note: potency is the fitted concentration of half-maximal effect
VACV mCherry inh = qHTS for Stage-Specific Inhibitors of Vaccinia Orthopoxvirus: mCherry Reporter Primary qHTS | Potency, µM (titrated, usually from 36.5 µM), inactives show at the highest dose activity change, negative = inhibition, hits mostly inhibitors | Vaccinia virus mCherry reporter infection, fluorescence | 0.63% of 310,000 active; calls by dose curve; tested in A549 cells; note: potency is the fitted concentration of half-maximal effect; nearly all actives have a fitted effect of over 35% in size
HCMV antiviral = qHTS Assay for inhibitors of the human cytomegalovirus (HCMV) | HFF cells, HCMV-luciferase reporter, 72 h; stronger effect = lower value | activity change, negative = inhibition, % at 57.5 µM | 4.5% of 410,000 active; in the data active = activity change below about -60%; inconclusive = no clear call, values can overlap the other calls; inactive = above about -39%
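Screen run at 2 compound doses on HFFs infected with reporter HCMV, MOI 1 PFU/cell. Luciferase activity from cell lysates at 72 h post infection gave inhibition relative to buffer-only and Salinomycin wells.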
The depositor's hits bear a star; i = inactive; ? = inconclusive; . = no result given; ! = not confirmed by another sample; [ ] = remark or other dose. The list is not random: actives were taken first. Their share in the collection is about 6.5%. % is set by controls: 0 for no effect and ±100 for the full control effect.

SMILES | FMDV inh | Vaccinia Venus | Lassa entry inh | MARV entry inh | VACV mCherry inh | HCMV antiviral
O=C(c1ccc(S(=O)(=O)Cc2cc(F)ccc2F)c([N+](=O)[O-])c1)N1CCCC1 | 0% | -9% | 7% | ? | -26% | -75*
CCN(CC(=O)Nc1c(F)cccc1F)C(=O)c1ccc(N2CCCCC2)c([N+](=O)[O-])c1 | -21% | -25% | 7.1µM* | ? | -11% | -20
COc1ccc([C@H](CC(=O)N2CCOCC2)C(C)C)cc1 | . | . | . | -1% | . | .
Cc1ccc(NC(=O)[C@H](NC(=O)[C@@H]2Cc3ccccc3CN2)c2ccccc2)c(C)c1 | 0% | . | . | . | . | -34
CC1Cc2ccccc2N1C(=O)CN1CCC(n2nnc3cc(C(F)(F)F)ccc32)CC1 (configuration not stated) | 20µM* | ? | -30% | ? | -28% | -39
CC(C)c1ccc(NC(=O)C2Cc3ccccc3N2C(=O)c2ccccc2)cc1 (configuration not stated) | 0% | -15% | -12%[46.1 µM] | . | -16% | ?
O=C(CSc1nnc(-c2c[nH]c3ccccc23)o1)N(Cc1ccccc1)c1ccc(F)cc1 | . | ? | ? | 18µM* | ? | .
O=C(NCc1ccccc1)C1=CN2CCN(Cc3cccc(Cl)c3)C(=O)N=C2O1 | . | . | . | . | . | -1
Cc1ccc(C(=O)Nc2ccc(-c3nc4ccccc4s3)c(O)c2)c(C)c1 | 13% | -8%[7.34 µM] | 19%[46.1 µM] | . | -14%[7.34 µM] | -63*
COc1cc(/C=C2\CC/C(=C\c3ccc(OCCO)c(OC)c3)C2=O)ccc1OCCO | 35µM* | 4% | 1% | ? | i | ?
Cc1nnsc1SCC(=O)O | 12% | -13% | -6% | 13% | -15% | -99*
COC(=O)c1cc(=O)n(CCc2ccc(OC)cc2)c(=Nc2ccc(F)c(Cl)c2)s1 | 22µM* | -1% | . | -2% | -18% | ?
C(=C\c1ccnc2ccccc12)/c1ccc2c(c1)OCO2 | . | -17% | . | . | -18% | .
CCOC(=O)C1CCCN(C(=S)Nc2ccc(OC)cc2)C1 (configuration not stated) | -1% | . | . | . | . | -67*
COc1cc(-c2n[nH]c3ccnc(-c4cccc5ncccc45)c23)cc(OC)c1OC | . | . | . | . | . | 4
Cc1ccc(/C=C2\C(=O)NC(=O)N(CCc3ccc(F)cc3)C2=O)o1 | 22µM* | . | . | 1% | . | 27
COc1ccc(CN2CCOc3ccc(CN4CCC(Oc5cccnc5)CC4)cc3C2)c(F)c1 | ? | -28% | . | . | -10% | .
COc1cccc2cc(C(=O)C3=C(O)C(=O)N(c4cc(C)on4)C3c3cccs3)oc12 (configuration not stated) | -18% | . | . | . | . | -70*
O=C(C1CCC(C(=O)N2CCCCC2)CC1)N1CCCCC1 (configuration not stated) | -27% | -35% | -4% | ? | . | -61*
Cc1ccc([N+](=O)[O-])cc1N=Nc1c(-c2ccc([N+](=O)[O-])cc2)[nH]n(C(N)=S)c1=O | 2.5µM* | . | . | . | . | .
CN1CCCCC1C(=O)N1CCC(Oc2cccc(CN3CCN(c4ccccn4)CC3)c2)CC1 (configuration not stated) | -7% | -3% | . | . | -10% | .
COc1ccccc1NCC(O)Cn1c2ccccc2c2ccccc21 (configuration not stated) | ? | . | ? | -78% | . | -29
COc1ccc(C(=O)C(=O)N2CCN(c3ccccc3F)CC2)cc1 | -4% | -4% | . | . | -15% | -68*
COc1ccc(OC)c(CNc2ncnc3onc(-c4ccc(Cl)cc4)c23)c1 | ? | -24% | ? | ? | -28% | ?
Fc1ccc2[nH]c3c(NCc4ccccc4)ncnc3c2c1 | ? | ? | -30% | ? | ? | -85*
SMILES | FMDV inh | Vaccinia Venus | Lassa entry inh | MARV entry inh | VACV mCherry inh | HCMV antiviral
Cc1ccc(-c2cc3cccc[n+]3cc2-c2ccc(C)cc2)cc1 | 40µM* | -21% | 6.5µM* | 3.2µM* | -7% | -98*
Clc1ccc(-n2nnnc2Sc2ncnc3sccc23)cc1 | 40µM* | -27% | ? | ? | . | -81*
COC(=O)C1CCN(Cc2ccc3c(c2)CN(C(=O)c2cc4cc(F)ccc4[nH]2)CCO3)CC1 | -22% | 1% | . | . | -5% | .
O=S(=O)(c1cccs1)N1CCN(c2ccc(O)cc2)CC1 | -4% | -21% | ? | ? | 4µM* | ?
O=C(N/N=C/c1ccc(F)cc1)c1c(O)c2ccccc2[nH]c1=O | ? | 1% | -2% | 17% | -10% | -21
OC1(c2ccc(OC(F)F)cc2)CSC(=Nc2cccnc2)N1C1CC1 (configuration not stated) | ? | ? | ? | 3.5µM* | -18% | -30
O=[N+]([O-])c1ccc2nc(-c3ccccc3)cc(-c3ccccc3)c2c1 | -8% | -6% | -2% | ? | -15% | 36
COc1ccc(Nc2nc3ccc(Cl)cc3n3nnnc23)cc1OC | -21% | -7% | 14%[46.1 µM] | 4%[46.1 µM] | -7% | 25
COc1ccc(/C=C/C(=O)NC(=S)NNC(=O)c2ccco2)cc1 | -15% | ? | 4.5µM* | ? | . | 63
CCOC(=O)C1(C(=O)OCC)CC2=C(C=CC3=C(C=C2)CC(C(=O)OCC)(C(=O)OCC)C3)C1 | . | . | . | 6%[14.2 µM] | . | .
CCN1C(=NCc2ccc3c(c2)OCO3)NC(CCc2ccccc2)C(C(=O)OC)=C1C (configuration not stated) | . | . | ? | -30%[14.2 µM] | . | .
O=C(c1ccccn1)N(CCO)C(c1ccccc1)c1nc2ccccc2[nH]1 (configuration not stated) | . | . | . | . | . | 23
COc1ccc(Cn2c(SCc3ccc(C(=O)NCc4cccs4)cc3)nc3cccnc32)cc1 | -15% | -27% | . | ? | -26% | -4
N/C(Cc1ccc([N+](=O)[O-])cc1)=N\OC(=O)COc1cccc2ccccc12 | -14% | . | ? | -12% | . | 14
NC(=O)CNCCC(c1ccccc1)c1ccccc1 | -9% | -15% | -2% | 11µM*! | -19% | -9
C=CCn1c(O)c(C=Nc2c(C)n(C)n(-c3ccccc3)c2=O)c(=O)[nH]c1=O | -14% | . | . | . | . | 34
C[N+]12CCC(CC1)C(=C(c1ccccc1)c1ccccc1)C2 | -17% | ? | ? | 1% | ? | ?
c1ccc(CNc2c3c(nc4ccccc24)CCC3)cc1 | ? | -22% | ? | ? | -2% | ?
COc1cccc(NC(=O)CN2C(=O)CC(c3ccco3)Sc3ccccc32)c1 (configuration not stated) | -22% | -4% | . | 1%[46.1 µM] | -8% | -105*
COc1cc(OC)c(OC)cc1/C=C1\CCC/C(=C\c2cc(OC)c(OC)cc2OC)C1=O | ? | -9% | ? | ? | -28% | -90*

From PubChem BioAssay
